KB-V1 MDR tox = KB-V1 MDR subline cytotoxicity; KB-V1 MDR cells viability, CellTiter-Glo, 72 h; 400,000 tested, 3.4% active; Potency, µM (doses to about 46.1 µM), usual class: cytotoxic; AID 1347076; note: % is set by controls: 0 for no effect and ±100 for the full control effect; nearly all actives have a fitted effect of over 60% in size
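In this primary screen, KB-V1 cells overexpressing P-gp are incubated with library compounds (lowest to highest concentration) for 72 h at 37 degrees C before a luminescent ATP viability read.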
TGFb inhibitor = TGF-b pathway inhibition; HepG2 CAGA-GFP TGF-b/SMAD3 reporter, GFP fluorescence, 18 h; TGF-beta stimulated, 500 pg/mL final; Potency, µM (titrated, usually from 46.1 µM), inactives show at the highest dose activity, negative = inhibition, hits mostly inhibitors; 410,000 tested, 1.2% active; note: % is set by controls: 0 for no effect and ±100 for the full control effect; nearly all actives have a fitted effect of over 65% in size
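Inhibition was scored as loss of TGF-beta-induced (500 pg/mL final, 18 hours, 37 degrees C) GFP in HEPG2 cells carrying a CAGA-GFP reporter, in DMEM with 1% FBS. Well GFP was summed per cell; Activity was normalised to unstimulated and stimulated DMSO wells, then concentration-response fitting.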
HepG2 viability = counter-screen for TGF-b inhibitors: cytotoxicity in HepG2 cells; HepG2 CAGA-GFP viability, ATP luminescence, 18 h; Potency, µM (doses to about 46.1 µM), without a hit: at the highest dose activity change, negative = cytotoxicity, hits mostly cytotoxic; 410,000 tested, 0.76% active
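CellTiter-Glo luminescence gave cytotoxicity after 18 hours at 37 degrees C. The cells were HepG2 CAGA-GFP in 1% FBS DMEM, stimulated with 500 pg/mL TGF-beta after compound addition. %Activity was normalised to no-cell wells (complete cell-killing) and DMSO (no toxicity), and curves were fitted and classified.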
ATXN2 expr inh = ATXN2 expression inhibition; HEK-293 ATXN2-luciferase reporter, luminescence, 24 h; Potency, µM (series often up to 57 µM), without a hit: at the top dose activity change, negative = inhibition, usual class: inhibitors; 360,000 tested, 0.72% active; note: % is set by controls: 0 for no effect and ±100 for the full control effect; nearly all actives have a fitted effect of over 55% in size
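qHTS (up to 57 uM final) was run with 24 h compound exposure of reporter cells at 37 °C. Each well was multiplexed: SteadyGlo luminescence measured ATXN2-luciferase expression after a fluorogenic Gly-Phe-AFC viability readout (25 uM final).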
ATXN viability = cell viability loss in ATXN counter-screen; S2 cells (HEK-293 line with an ATXN2-luciferase reporter) viability, CellTiter-Fluor protease fluorescence, 24 h; Potency, µM (top dose mostly 56.7 µM), actives largely listed as cytotoxic; 400,000 tested, 0.49% active; note: nearly all actives have a fitted effect of over 40% in size
KB-3-1 tox = KB-3-1 parental cell cytotoxicity; Potency, µM (series often up to 46.1 µM), most hits filed as cytotoxic; KB-3-1 viability, CellTiter-Glo ATP luminescence, 72 h; AID 1347075; 400,000 tested, 1.4% active; note: % is set by controls: 0 for no effect and ±100 for the full control effect; nearly all actives have a fitted effect of over 60% in size
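Cytotoxicity measured as CellTiter-Glo luminescence after 72 h at 37 C. Compound titrations were pinned onto drug-naive KB-3-1 parental adenocarcinoma cells grown in DMEM with 10% FBS, and normalized data fitted to concentration-response curves.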
The depositor's hits bear a star; i = inactive; ? = inconclusive; . = no result given; ! = not active in a repeat. Shown are actives, neighbours in structure and some others; about 5.9% of the full set was active somewhere. Calls come from the whole dose curve; as a rule, active = well fitted curve in the direction sought with a large enough effect; inconclusive = small, poorly fitted or top-dose-only effect, or another doubt; inactive = no such curve, though single readings can be large; an effect the other way counts as inactive or inconclusive. Potency is the fitted concentration of half-maximal effect.

SMILES | KB-V1 MDR tox | TGFb inhibitor | HepG2 viability | ATXN2 expr inh | ATXN viability | KB-3-1 tox
CCc1ccc(N2CC(c3nc4ccccc4n3Cc3ccccc3C)CC2=O)cc1 (stereo not given) | i | 10µM* | -26% | ? | ? | i
Cc1[nH]c2ccccc2c1C(=O)CN1C(=O)C(=O)N(Cc2ccco2)C1=O | i | 13% | 11% | -7% | i | i
Cc1ccccc1C(=O)N1CCC(N2CCN(Cc3ccc(F)cc3)C(=O)C2=O)CC1 | i | -17% | 5% | -5% | i | i
Cc1ccc(N(Cc2cccs2)C(=O)COc2ccccc2[N+](=O)[O-])cc1 | . | -24% | -28% | . | . | .
CCN(CC)CCOC(=O)c1ccc(N)cc1Cl | . | . | . | . | i | .
CCOC(=O)COc1ccc(S(=O)(=O)c2ccc(OCC(=O)OCC)cc2)cc1 | i | -4% | 13µM* | 5% | i | i
Cc1c(C(=O)NCc2ccccc2)oc2ccc(S(=O)(=O)N3CCC4(CC3)OCCO4)cc12 | i | -2% | -11% | -4% | i | i
COc1ccc(/C=N/NC(=S)Nc2cc(C(F)(F)F)ccc2Cl)cc1 | i | 9% | 0.63µM* | -26% | i | ?
Cc1ccccc1C(=O)Nc1ccc2nc(N3CCCCC3)cc(C)c2c1 | i | 11% | -24% | -8% | ? | i
Cc1oc(-c2ccc(Cl)cc2)nc1CS(=O)CC(=O)NCc1ccc(Cl)cc1 (stereo not given) | i | ? | -6% | . | . | i
CC(NC1CCCC1)C(=O)Nc1ccccc1-c1ccccc1 (stereo not given) | 12µM* | 5% | -8% | -7% | i | i
CCOc1ccc(C2C(C(=O)Nc3ccc(C)cc3C)=C(C)Nc3c(C(=O)Nc4ccc(C)cc4)cnn32)cc1OC (stereo not given) | . | -18% | 3% | . | . | .
CN(C)C(=O)CSc1cccc2cccnc12 | ? | ? | 7.1µM* | ? | ? | ?
CCNC(=O)c1ccccc1NC(=O)c1cccc(S(=O)(=O)N2CCC(C)CC2)c1 | 16µM* | -6% | 1% | -19% | i | i
COc1ccc(OCC(O)CN2CCCC2)cc1 (stereo not given) | ? | 18% | 13µM* | . | i | i
COc1cc(=O)n2c(c1C(=O)N(C)Cc1nonc1C)CCN(C(=O)c1cccc(C)c1C)CC2 | . | . | . | . | i | .
O=C(Cc1cccs1)NNC(=S)NCc1ccco1 | i | -3% | -4% | 3% | i | i
CCOc1ccc(-c2nnc(SCC(=O)NC3CCCC3)nc2-c2ccc(OCC)c(OC)c2)cc1OC | i | 32% | 4% | . | . | i
Cn1c(=O)cc(OCCCC(=O)NCc2ccccn2)c2ccccc21 | i | 1% | -20% | 21% | i | i
COc1ccc(NC(=O)c2ccccc2O)c(OC)c1 | i | -13% | -21% | 82% | i | i
c1ccc(-c2onc(-c3ccco3)c2-c2ccc3[nH]ccc3c2)cc1 | 23µM*! | 14µM* | -40% | -11% | i | ?
CC(C)OCCCNC(=O)C(=O)Nc1ccc2nc3n(c(=O)c2c1)CCCCC3 | i | -5% | 1% | -7% | ? | i
Cn1c(SCc2ccc(Br)cc2)nc2c(c1=O)SCC2 | 21µM* | 20% | -18% | -19% | i | 21µM*
CCCCOCCCNc1ncnc2c1[nH]c1ccccc12 | 1.6µM* | ? | -38% | ? | i | 2.6µM*

From PubChem BioAssay
